Results taken from PubChem BioAssay AID602438 (Sanford-Burnham Center for Chemical Genomics, 2012).
About 3,100 (0.86%) of roughly 360,000 compounds were called active.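 The calls were made as follows: active = inhibition or corrected inhibition above about 18%, plus a signal ratio from 0.5 to 1.5 (limit read from the data, passing the limit was not always enough); inactive = the rest.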 Only a selection was taken, and actives are over-represented in it overall.

What follows are molecules tested against Neuropilin-1 (Homo sapiens) (UniProt O14786) (assay: NRP-1/CendR peptide interaction modulators – biochemical, fluorescence polarization, uHTS, primary screen (AID 602438)). Details: FAM-RPARPAR peptide binding to NRP-1, fluorescence polarization; at 25 µM; stronger effect = higher value.
Neuropilin-1 (Homo sapiens), sequence (O14786 whole entry, looked up): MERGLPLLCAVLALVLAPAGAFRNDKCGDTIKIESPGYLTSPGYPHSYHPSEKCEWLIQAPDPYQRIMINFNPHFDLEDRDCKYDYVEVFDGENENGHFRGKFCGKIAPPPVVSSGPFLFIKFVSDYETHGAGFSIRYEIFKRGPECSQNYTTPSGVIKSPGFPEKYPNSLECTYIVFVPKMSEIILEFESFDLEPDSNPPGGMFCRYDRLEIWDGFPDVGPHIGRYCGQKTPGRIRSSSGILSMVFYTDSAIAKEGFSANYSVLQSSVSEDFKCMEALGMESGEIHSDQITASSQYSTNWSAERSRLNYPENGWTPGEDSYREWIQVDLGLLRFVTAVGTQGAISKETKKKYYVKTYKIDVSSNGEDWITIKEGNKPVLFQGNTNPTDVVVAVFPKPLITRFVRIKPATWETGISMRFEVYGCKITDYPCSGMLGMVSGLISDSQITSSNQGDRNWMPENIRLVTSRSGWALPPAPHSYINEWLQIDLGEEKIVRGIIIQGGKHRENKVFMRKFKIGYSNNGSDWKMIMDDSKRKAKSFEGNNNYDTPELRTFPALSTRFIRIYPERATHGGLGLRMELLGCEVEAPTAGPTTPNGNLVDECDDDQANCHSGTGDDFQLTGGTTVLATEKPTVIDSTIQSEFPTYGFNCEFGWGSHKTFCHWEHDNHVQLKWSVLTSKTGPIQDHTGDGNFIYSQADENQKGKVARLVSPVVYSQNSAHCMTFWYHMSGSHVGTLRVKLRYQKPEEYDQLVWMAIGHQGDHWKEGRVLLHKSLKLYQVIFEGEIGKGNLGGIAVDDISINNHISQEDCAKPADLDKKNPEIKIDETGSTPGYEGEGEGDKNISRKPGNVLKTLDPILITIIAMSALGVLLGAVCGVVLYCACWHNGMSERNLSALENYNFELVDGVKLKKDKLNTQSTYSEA
`COC(=O)c1onc(-c2c(OC)cc(OC)cc2OC)c1C(=O)OC` was tested, and the inhibition was 2.6% (inactive).
In the case of `COc1ccc(C2CC(c3cccs3)=NN2C(=O)COC(=O)c2cc3ccccc3cc2O)cc1OC` (stereo unspecified), the inhibition is reported as 6.7% (inactive).
`COc1cccc(CNC(=O)C2CCN(S(=O)(=O)c3cccc4cccnc34)CC2)c1` was tested, and the inhibition was -3% (inactive).
For `COc1ccc(-c2nonc2NC(=O)c2oc3ccc(F)cc3c2C)cc1OC`, the inhibition was 30.3% (active).
With `O=C(CCN1CCCO1)N1CCCC(N2CCN(c3cccc(C(F)(F)F)c3)CC2)C1` (stereo unspecified) the inhibition was 10.2% (inactive).
`O=C(c1ccc(F)cc1)C1CCN(Cc2cn[nH]c2-c2ccccc2)CC1` was tested, and the inhibition was -10.4% (inactive).
With `Cc1ccc(CC2CC(=O)N(c3nc(C)cc(C)n3)C2=O)cc1` (stereo unspecified) the inhibition was 13.2% (inactive).
In the case of `Cc1cc(OC(C)C(=O)NC2CC(C)(C)NC(C)(C)C2)c2c(C)cc(=O)oc2c1` (stereo unspecified), the inhibition is reported as 1.2% (inactive).
For `COc1ccccc1N(CCOc1ccccc1)S(=O)(=O)c1ccccc1`, the inhibition was 26.1% (active).
For `Cc1ccc2c(c1)C1CN(C)CCC1N2C(=O)c1ccccc1NS(=O)(=O)c1ccc(F)cc1C` (stereo unspecified), the inhibition was 37.9% (active).
`CC1(C)C/C(=C(/C#N)C(N)=O)CCO1` was tested, and the inhibition was 51% (active).
In the case of `O=C(O)c1ccc(COc2c(F)c(F)cc(F)c2F)o1`, the inhibition is reported as 45.5% (active).
`O=C(COc1ccc(S(=O)(=O)NCCc2ccccc2)cc1)N1CCCC1` was tested, and the inhibition was 0.6% (inactive).
For `O=[N+]([O-])c1ccc(N2CCN(c3ccc(O)cc3)CC2)c(Cl)c1`, the inhibition was -3.9% (inactive).
In the case of `O=C(N/N=C/c1ccc(Br)o1)c1cncc(Br)c1`, the inhibition is reported as 2.7% (inactive).
In the case of `CC(C)(C)C(=O)c1cnc(Nc2ccccc2)s1`, the inhibition is reported as 37.4% (active).
In the case of `CCOC(=O)c1c(NC(=O)CCl)sc(C(=O)N(CC)CC)c1C`, the inhibition is reported as -0.5% (inactive).
With `CC(C)C1Cc2[nH][nH]c(=O)c2C(c2ccc(Cl)cc2)O1` (stereo unspecified) the inhibition was -4.6% (inactive).
With `Cc1ccc2c(c1)C1CN(C)CCC1N2C(=S)Nc1ccc(Cl)cc1Cl` (stereo unspecified) the inhibition was -11.4% (inactive).
For `Cc1cc2oc(=O)cc(-c3ccccc3)c2c(C)c1-c1ccc(OC(F)(F)F)cc1`, the inhibition was 0.8% (inactive).
For `O=C(OCc1ccccc1)N1CCC2CC1c1cc(N3CCN(S(=O)(=O)c4cc(Cl)cc(Cl)c4)CC3)ccc12` (stereo unspecified), the inhibition was 7.8% (inactive).
In the case of `Cc1cc(C)c(S(=O)(=O)N2C=CC(C(F)(F)F)=NCC2)c(C)c1`, the inhibition is reported as 3.5% (inactive).
With `CCCN(CCC)S(=O)(=O)c1ccc(C(=O)NNC(=O)c2cc(OC)c(OC)c(OC)c2)cc1` the inhibition was -2.3% (inactive).
In the case of `COc1cc(/C=C/C2=CC(C)(C)NC(=S)N2)cc(OC)c1OC`, the inhibition is reported as 3.9% (inactive).
`O=C(CN1C(=O)NC(Cc2c[nH]c3ccccc23)C1=O)Nc1ccccc1C(F)(F)F` (stereo unspecified) was tested, and the inhibition was -6.7% (inactive).
In the case of `Cc1nc2ccc(C(=O)O)cc2[nH]1`, the inhibition is reported as 24.6% (active).
For `COc1ccccc1NC(=O)CCCc1c[nH]c2ccccc12`, the inhibition was 65.3% (active).
In the case of `O=C1c2ccccc2C(=O)C1c1ccccc1`, the inhibition is reported as -13.9% (inactive).
In the case of `CCOC(=O)c1c(NC(=O)COC(=O)c2ccc(S(=O)(=O)C(F)F)cc2)sc(C(=O)N(C)C)c1C`, the inhibition is reported as -19.4% (inactive).
`COC(=O)C1CCN(CC(N)=O)CC1` was tested, and the inhibition was -10.1% (inactive).
With `CN(C)C(=O)COC(=O)c1cccc(S(=O)(=O)N2CC3(C)CC2CC(C)(C)C3)c1` (stereo unspecified) the inhibition was 9.7% (inactive).
`Cc1onc(-c2ccccc2)c1C(=O)N1CCN(S(=O)(=O)c2ccccc2C(F)(F)F)CC1` was tested, and the inhibition was -195% (inactive).
With `COc1ccc(NS(=O)(=O)c2ccc(Oc3c(C#N)cccc3C#N)cc2)cc1` the inhibition was 6.6% (inactive).
In the case of `O=C(CNC(=O)c1n[nH]c2ccccc12)Nc1cc(Cl)ccc1Cl`, the inhibition is reported as 3.5% (inactive).
In the case of `CCc1cc(=O)oc2c(C)c(OCC(=O)NCCN3CCOCC3)ccc12`, the inhibition is reported as 10.3% (inactive).
`O=C(Nc1ccc(Cl)cc1)Nc1ccc(Oc2cccnc2)nc1` was tested, and the inhibition was 3.4% (inactive).
For `Nn1c(SCC(=O)NC(=O)NC2CCCC2)nnc1-c1ccccc1F`, the inhibition was -0.3% (inactive).
In the case of `O=C1CCC/C=C/C[C@@H](CC(=O)N(CCO)Cc2ccccc2)C(=O)NC[C@H](c2ccccc2)O1`, the inhibition is reported as 4.9% (inactive).
In the case of `Cc1ccccc1CCN(CC(=O)NC1CCCCC1)C(=O)c1csnn1`, the inhibition is reported as -9.2% (inactive).
For `COc1ccc(NC(=O)c2cc(=O)[nH]c3ccccc23)cc1S(=O)(=O)N1CCOCC1`, the inhibition was 26.2% (active).
For `O=C1c2ccccc2C(O)N1Cc1ccccc1` (stereo unspecified), the inhibition was -0.3% (inactive).
In the case of `Cc1cc(C)c(C(=O)CSc2nc(C)cc(=O)[nH]2)c(C)c1`, the inhibition is reported as 26.7% (active).
In the case of `O=C(COC(=O)c1ccccn1)NNC(=O)c1ccc([N+](=O)[O-])cc1`, the inhibition is reported as 2.2% (inactive).
`COc1ccc(CCN=C2SCC(=O)N2Cc2ccccc2)cc1OC` was tested, and the inhibition was 32.3% (active).
For `C[C@@H]1CN([C@H](C)CO)C(=O)CCCn2cc(nn2)CO[C@H]1CN(C)S(C)(=O)=O`, the inhibition was -4.3% (inactive).
`CCc1nnc(NC(=O)c2ccc(S(=O)(=O)NC3CCCCC3)cc2)s1` was tested, and the inhibition was -10.5% (inactive).
For `Cc1n[nH]c(C)c1S(=O)(=O)N1CCCC(C(=O)NCC2COc3ccccc3O2)C1` (stereo unspecified), the inhibition was 6.3% (inactive).
In the case of `CCCCCn1nnnc1-c1nc2cc3ccccc3cc2[nH]c1=O`, the inhibition is reported as 0% (inactive).
With `COc1ccc2oc(N)c(C=O)c(=O)c2c1` the inhibition was 13.3% (inactive).
In the case of `CCn1c(C)nc2cc(C(=O)NNS(=O)(=O)c3ccc(C)cc3C)ccc21`, the inhibition is reported as -7% (inactive).
For `COc1ccc(NC(=O)c2ccccc2CC[N+](=O)[O-])cc1`, the inhibition was 5.3% (inactive).
For `CC1(c2cccc(Br)c2)NC(=O)N(CC(=O)NCCC2=CCCCC2)C1=O` (stereo unspecified), the inhibition was 6.7% (inactive).
For `N#C/C=C\Oc1ccc(Cl)cc1N`, the inhibition was -3.7% (inactive).
`C=CCn1nc(-c2ccccc2)c2c(C)onc2c1=O` was tested, and the inhibition was -1.4% (inactive).
`COc1ccc(Cn2c(=O)sc3ccccc32)cc1OC` was tested, and the inhibition was -6.5% (inactive).
With `O=C1OC(Cc2ccccc2)C(c2ccccc2)C1=O` (stereo unspecified) the inhibition was 24.2% (active).
`Cc1cc(C)cc(N(CC(=O)N2CC=C(c3ccccc3)CC2)S(=O)(=O)c2c(C)noc2C)c1` was tested, and the inhibition was -1.1% (inactive).
In the case of `Nc1cccc(OCCCCCOc2cccc(N)c2)c1`, the inhibition is reported as 7% (inactive).
In the case of `CN1c2ccc(C=O)c3c(C=O)ccc(c23)N(C)C1(C)C`, the inhibition is reported as 56.9% (active).
For `COc1ccc(CNC(=O)[C@@H]2CC=C[C@@H]3CCN(C4CC4)C(=O)[C@@H]32)cc1`, the inhibition was 25.5% (active).
In the case of `Cc1cc(NC(=O)CSc2nc(=O)cc(N)n2-c2ccc(F)cc2)no1`, the inhibition is reported as 8.7% (inactive).
In the case of `Cc1ccc2c(c1)C1C[N+](C)(CC(=O)c3ccccc3)CCC1N2C(=O)c1ccccc1Cl` (stereo unspecified), the inhibition is reported as 5.2% (inactive).
`Cc1nc(-c2ccc(F)cc2)c(CC(=O)N(C)CC(=O)Nc2c(C)cccc2C)s1` was tested, and the inhibition was -11.9% (inactive).
In the case of `O=C(C1CCCN1S(=O)(=O)c1ccc(Br)cc1)N1CCOCC1` (stereo unspecified), the inhibition is reported as 6.9% (inactive).
`Cc1cc(C)nc(NC(=O)/C=C/c2ccc(Cl)cc2)n1` was tested, and the inhibition was 6.6% (inactive).
`COc1ccccc1C(=O)COC(=O)CSCC(=O)Nc1cc(C)on1` was tested, and the inhibition was -0.2% (inactive).
`CCN(Cc1ccccc1)S(=O)(=O)c1cc(C(=O)O)ccc1OC` was tested, and the inhibition was 13.4% (inactive).
For `Cc1cc(N2C(=O)c3ccc(C(=O)NCc4ccccc4)cc3C2=O)no1`, the inhibition was -12.4% (inactive).
In the case of `CCN(CC)C(=O)c1nc[nH]c1C(=O)N(C)Cc1ccccc1`, the inhibition is reported as 29.2% (active).
In the case of `CCCNC(=O)COc1coc(CN2CCN(Cc3ccccc3)CC2)cc1=O`, the inhibition is reported as 22.7% (active).
With `Cc1cccc(C)c1NC(=O)C1(N(C(=O)c2ccccn2)c2ccc(O)cc2)CCCCC1` the inhibition was -2.4% (inactive).
With `O=C1C2C3C=CC(C3)C2C(=O)N1c1ccc(-c2nc3ccccc3c(=O)o2)cc1` (stereo unspecified) the inhibition was 0.6% (inactive).
In the case of `Cc1ccc(N(C(=O)CNC(=O)c2ccco2)C(C(=O)NC2CCCC2)c2ccncc2)cc1` (stereo unspecified), the inhibition is reported as 18.5% (active).
In the case of `CC(=O)NC(Cc1ccc(F)cc1)C(=O)O` (stereo unspecified), the inhibition is reported as -13.6% (inactive).
With `Cc1nc(S(=O)(=O)c2ccc(Br)cc2)nc2c1CCC2` the inhibition was 0.1% (inactive).
`Cc1ccc(OCc2nnc(NC(=O)OCC(C)C)s2)cc1` was tested, and the inhibition was 19.5% (active).
In the case of `COc1cc(OC)c2c(-c3cccc(-c4cccc(N)c4)c3)cc(=O)oc2c1`, the inhibition is reported as -8.2% (inactive).
In the case of `Cc1ccc(C2=Nc3c(ccc4ccccc34)C(c3ccncc3)=NN2)cc1`, the inhibition is reported as 25.8% (active).
In the case of `O=C(NCC1CCCO1)c1ccccc1-c1nc(-c2ccccc2Cl)no1` (stereo unspecified), the inhibition is reported as 8% (inactive).
For `CC(C)(CNC(=O)c1cc(=O)[nH]c2ccccc12)N1CCOCC1`, the inhibition was 9.2% (inactive).
With `O=C(C/C(=N\NC(=O)c1ccccc1Br)C(F)(F)F)c1cccs1` the inhibition was 0% (inactive).
For `COc1ccc(CCc2nc(-c3cccs3)no2)cc1`, the inhibition was -5.8% (inactive).
For `O=C(O)CSCc1ccc(C(=O)O)o1`, the inhibition was -7.1% (inactive).
For `CC1CC(C)CN(S(=O)(=O)c2ccc(C(=O)NN3CCOCC3)cc2)C1` (stereo unspecified), the inhibition was -2.9% (inactive).
`COc1ccc(C)cc1Nc1n[n+](-c2ccccc2)c(-c2cccc(Cl)c2Cl)s1` was tested, and the inhibition was 9.5% (inactive).
With `COC(=O)c1ccc(C(=O)Nc2cc(Cl)ccc2Cl)cc1NC(=O)c1ccccc1C` the inhibition was -6% (inactive).
`O=C(C(NS(=O)(=O)c1cccc2nsnc12)c1ccccc1)N1CCN(c2ccccc2)CC1` (stereo unspecified) was tested, and the inhibition was 3.4% (inactive).
For `COC(=O)CCCC1=CC2=C(c3ccccc3)C(=O)C(C)(OC(=O)C3CCCC3)C(=O)C2=CN1c1ccc(OC)cc1` (stereo unspecified), the inhibition was -6.8% (inactive).
With `Oc1ccc(-c2nncn2-c2ccccc2)cc1` the inhibition was 2.8% (inactive).
`Cc1scc(C(=O)NNC(=S)NCc2ccccc2)c1C` was tested, and the inhibition was 6.1% (inactive).
In the case of `COc1ccc(CNC(=O)C2CCN(C(=O)c3ccco3)CC2)cc1`, the inhibition is reported as -1% (inactive).
